The record followed here is PubChem BioAssay (NCATS).

Experiment [1] can be described thus: Quantitative High-Throughput drug screen in 47 multiple myeloma cell lines against the NCATS MIPE library collection: RPMI8226_ATCC cell viability assay (AID 1919871). Also: nearly all actives have a fitted effect of over 30% in size. Also: potency is read from the fitted curve at half-maximal effect. The method, boiled down: (§1)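 qHTS format: cells plated (500/well), pin-dosed with MIPE 4.0 compounds, kept 48 h at 37 °C. Readout was CellTiter-Glo luminescence, median RLU.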
A short description of experiment [2]: Quantitative High-Throughput drug screen in 47 multiple myeloma cell lines against the NCATS MIPE library collection: OPM2_DSMZ cell viability assay (AID 1919872). Also: nearly all actives have a fitted effect of over 30% in size. Also: potency is read from the fitted curve at half-maximal effect. In outline: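 CellTiter-Glo luminescence (ATP) after 48 h compound exposure, 37C/5% CO2; 500 cells/well; MIPE 4.0 approved/investigational drugs pinned in; DMSO = 100%, media only = 0% viability.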

Experiment [3] is described as follows: Quantitative High-Throughput drug screen in 47 multiple myeloma cell lines against the NCATS MIPE library collection: KMS28BM_JCRB cell viability assay (AID 1919874). Also: nearly all actives have a fitted effect of over 35% in size. Also: potency is read from the fitted curve at half-maximal effect. In outline: as §1
Experiment [4] in a line: qHTS drug screen for cell cycle checkpoint inhibitors in PARPi-resistant BRCA-mutant ovarian cancer cell lines. (AID 1963452; calls by dose curve). Conditions: PEO1/OlaR viability, CellTiter-Glo luminescence, 96 h, stronger effect = lower value. The method, boiled down:
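PEO1, PEO4 and PEO1/OlaR ovarian cancer cells, 600 per well, exposed 96 h at 37C to a dilution series. Viability read by CellTiter-Glo luminescence, normalized to DMSO and empty wells; activity summarized as Z-AUC.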
For orientation: Quantitative high-throughput screening tests each substance at several concentrations.

Experiment [5] is described as follows: qHTS profiling for inhibitors of Plasmodium falciparum proliferation (AID 504749). Also: potency is read from the fitted curve at half-maximal effect.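 As to activity, negative = inhibition: 0% = DMSO vehicle and full inhibition = artemisinin control.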 As to all read-outs here: nearly all actives have a fitted effect of over 60% in size. The conditions noted are these: P. falciparum in erythrocytes, SYBR Green DNA, 72 h; for activity, negative = inhibition: at 28.7 µM (top of the series). The method, boiled down: (§2)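 Quantitative HTS: compounds pinned into medium, infected erythrocytes added (0.3% parasitemia, 2.5% hematocrit), 72 h culture at 37 C under 5% CO2. Saponin/Triton lysis with SYBR Green I, overnight RT, then fluorescence read.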

For the next experiment, the system named is 3D7. The experiment is described as above. Conditions: P. falciparum in erythrocytes, SYBR Green DNA, 72 h; series mostly up to 28.7 µM. The method, boiled down: as §2
Another experiment concerns 7G8. Described as above. Conditions: P. falciparum in erythrocytes, SYBR Green DNA, 72 h; series mostly up to 28.7 µM. In outline: as §2
The test system of a further experiment is AA1029. The description is as above. Conditions: P. falciparum in erythrocytes, SYBR Green DNA, 72 h; series mostly up to 28.7 µM. In outline: as §2
For a further experiment, the system named is AS120. Described as above. The conditions noted are these: P. falciparum in erythrocytes, SYBR Green DNA, 72 h; series mostly up to 28.7 µM. In outline:
as §2

The subject of the next experiment is ATS189. Described as above. Conditions: P. falciparum in erythrocytes, SYBR Green DNA, 72 h; series mostly up to 28.7 µM. In outline: as §2
The nature of experiment [6]: qHTS for identification of novel therapeutic agents for treatment of microphthalmiaassociated transcription factor (MiT) renal cell carcinoma (RCC) (AID 1963991). Conditions: CellTiter-Glo, 48 h, stronger effect = lower value. The method, boiled down:
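Curves over 11 concentrations were fitted to CellTiter-Glo luminescence, scaled between empty wells (0%) and DMSO (100%) viability. Cells were UOK109, UOK124 and UOK145 TFE3-fusion RCC lines at 500/well, exposed 48 hours at 37 C.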

Where [7] appears, read: measured here: PEO1 parental Z-AUC.
[8] abbreviates: TFE3-RCC UOK109 viability, measured here: UOK109 Z-AUC.
[9] abbreviates: TFE3-RCC viability, measured here: UOK124 Z-AUC.
[10] abbreviates: TFE3-RCC viability, measured here: UOK145 Z-AUC.

Results filed as inconclusive are left out. The source made the active and inactive calls. Unless noted, calls follow the shape of the dose curve; as a rule, active = well fitted curve in the direction sought with a large enough effect; inconclusive = small, poorly fitted or top-dose-only effect, or another doubt; inactive = no such curve, though single readings can be large; an effect the other way counts as inactive or inconclusive.

`CN(C)CCN(C)CCc1ccc(Cl)c(Cl)c1`: the Potency entry in experiment [1], in experiment [2] and in experiment [3] was “inactive” throughout. For the same compound, the figures for the Z-AUC in experiment [4], in experiment [4] (setting [7]) and in [4] (measured here: PEO4 Z-AUC) were 1.45 (inactive), 1.36 and 1.58, respectively.

Regarding `CC(C)CC(N(C)C)C1(c2ccc(Cl)cc2)CCC1` (stereo unspecified), the Potency entry (in [2]; with 3D7; in the experiment on 7G8; in the experiment with AA1029; in the experiment on AS120; with ATS189) was “inactive” each time. The Z-AUC in [4] is 0.505 (inactive); in experiment [4] (setting [7]) it was 0.684; in [4] (measured here: PEO4 Z-AUC) it was 0.647. Moreover, the activity, negative = inhibition was 6.97% (inactive) in [5] (parasite line A) and 4.99% (inactive) in experiment [5] (parasite line B).

As to `C=C(C)[C@H]1Cc2c(ccc3c2O[C@@H]2COc4cc(OC)c(OC)cc4[C@@H]2C3=O)O1`, the Potency in [2] is 4.69 µM (active); in the experiment on 7G8, 10 µM (active). Besides, the Z-AUC in [4] was -1.61 (inactive); in experiment [4] (setting [7]), -2.63; in experiment [4] (measured here: PEO4 Z-AUC) it was -1.87. The values for the activity, negative = inhibition in experiment [5] (parasite line A) and in experiment [5] (parasite line B) were -0.828% (inactive) and -4.67% (inactive), respectively. Moreover, the Potency entry in the experiment on 3D7, in the experiment on AA1029, with AS120 and in the experiment with ATS189 was “inactive” each time.

On to `C#CCN(C)[C@H](C)Cc1ccccc1`, for which, in [2], the Potency entry is “inactive”. Further, the Z-AUC in experiment [4] was 0.853 (inactive); in experiment [4] (setting [7]) it was 0.381; in [4] (measured here: PEO4 Z-AUC), 0.551. Moreover, the z-score is 0.064 in experiment [6] (setting [8]), -0.193 in experiment [6] (setting [9]) and 0.147 in experiment [6] (setting [10]).

With `CN(C)[C@@H]1C(=O)C(C(N)=O)=C(O)[C@@]2(O)C(=O)C3=C(O)c4c(O)cccc4[C@@](C)(O)[C@H]3C[C@@H]12`, the Potency in experiment [1] is 5.9 µM (active); in experiment [2], 16.6 µM (active). Also, the Potency result in experiment [3] was “inactive”. Further, the Z-AUC in experiment [4] was 1.23 (inactive); in experiment [4] (setting [7]), 0.408; in [4] (measured here: PEO4 Z-AUC), 1.42. The z-score in experiment [6] (setting [8]) was determined as 1.21; in experiment [6] (setting [9]), 0.89; in experiment [6] (setting [10]), 1.72.

Take `CNCC(O)c1ccc(O)cc1` (stereo unspecified): the Potency entry in [1], in [2] and in [3] was “inactive” throughout. In addition, the Z-AUC in [4] was -0.876 (inactive); in experiment [4] (setting [7]) it was -0.301; in experiment [4] (measured here: PEO4 Z-AUC) it was -0.927. The values for the z-score in [6] (setting [8]), in experiment [6] (setting [9]) and in [6] (setting [10]) were 0.0605, 0.435 and -0.102, respectively.

As for `O=c1[nH]c2ccccc2n1CCCN1CCC(n2c(=O)[nH]c3cc(Cl)ccc32)CC1`, the Potency result in experiment [2] was “inactive”. In addition, the Z-AUC was 1.58 (inactive) in experiment [4], 0.892 in experiment [4] (setting [7]) and 0.827 in experiment [4] (measured here: PEO4 Z-AUC). In addition, the figures for the Potency (in [5] (parasite line A); with 7G8; in the experiment with AS120) were 11.2 µM (active), 1.41 µM (active) and 5.01 µM (active), respectively.

Take `Cc1sc2c(c1C)C(c1ccc(Cl)cc1)=N[C@@H](CC(=O)OC(C)(C)C)c1nnc(C)n1-2`: the Potency in [3] is 0.105 µM (active). The values for the Z-AUC in experiment [4], in experiment [4] (setting [7]) and in experiment [4] (measured here: PEO4 Z-AUC) were -0.873 (inactive), -0.421 and -0.731, respectively.

With `CNC(=O)c1ccc(N2C(=S)N(c3ccc(C#N)c(C(F)(F)F)c3)C(=O)C23CCC3)cc1F`, the Potency entry in [1], in [2] and in [3] was “inactive” each time. Besides, the Z-AUC in experiment [4] is 1.87 (inactive); in [4] (setting [7]), 1.38; in experiment [4] (measured here: PEO4 Z-AUC) it was 1.39.

Regarding `N[C@@H](Cc1ccc(N(CCCl)CCCl)cc1)C(=O)O`, the Potency was 18.7 µM (active) in [2], 23.5 µM (active) in experiment [3] and 11.2 µM (active) with 7G8. Also, the values for the Z-AUC in [4], in [4] (setting [7]) and in [4] (measured here: PEO4 Z-AUC) were -0.14 (inactive), -0.257 and -0.0487, respectively.

With `CCCC(C)(COC(N)=O)COC(=O)NC(C)C` (stereo unspecified), the Potency entry (in experiment [1]; in experiment [2]; in the experiment on 3D7; in the experiment with 7G8; in the experiment on AA1029; in the experiment on AS120) was “inactive” throughout. Moreover, the Potency result in the experiment on ATS189 was “inactive”. The results for the z-score in experiment [6] (setting [8]), in [6] (setting [9]) and in [6] (setting [10]) were -0.172, 0.563 and 0.256, respectively. In addition, the activity, negative = inhibition was 8.09% (inactive) in experiment [5] (parasite line A) and 15.9% (inactive) in [5] (parasite line B).

Take `CCC(COC(=O)c1cc(OC)c(OC)c(OC)c1)(c1ccccc1)N(C)C` (stereo unspecified): the values for the activity, negative = inhibition in experiment [5] (parasite line A) and in experiment [5] (parasite line B) were -11.1% (inactive) and -13.8% (inactive), respectively. The Potency entry with 3D7, with 7G8, with AA1029, in the experiment on AS120 and with ATS189 was “inactive” each time.

As for `N#CC(C#N)=Cc1ccc(O)c(O)c1`, the activity, negative = inhibition was -14.1% (inactive) in experiment [5] (parasite line A) and -25.8% (inactive) in experiment [5] (parasite line B). For the same compound, the Potency entry with 3D7, in the experiment on AA1029, in the experiment on AS120 and in the experiment with ATS189 was “inactive” throughout. The Potency in the experiment with 7G8 was 8.91 µM (active).

For the compound `CC(CCc1ccccc1)NC(C)C(O)c1ccc(O)cc1` (stereo unspecified), the values for the activity, negative = inhibition in [5] (parasite line A) and in experiment [5] (parasite line B) were 8.41% (inactive) and 8.3% (inactive), respectively. In addition, the Potency entry with 3D7 is “inactive”.

Turning to `O=C(O)c1ccc2[nH]cc(CCCCN3CC=C(c4ccccc4)CC3)c2c1`, the activity, negative = inhibition in experiment [5] (parasite line A) is 5.66% (inactive); in experiment [5] (parasite line B), 0.723% (inactive). Moreover, the Potency result with 3D7, in the experiment with 7G8, in the experiment with AA1029, in the experiment on AS120 and with ATS189 was “inactive” throughout.

Take `Cn1c(CCCC(=O)O)nc2cc(N(CCCl)CCCl)ccc21`: the Potency result (in experiment [3]; in the experiment on 3D7; in the experiment with AA1029; with AS120; in the experiment with ATS189) was “inactive” throughout. In addition, the Z-AUC was 2 (inactive) in experiment [4], 1.56 in [4] (setting [7]) and 2.09 in [4] (measured here: PEO4 Z-AUC). The z-score in [6] (setting [8]) turned out to be 1.39; in experiment [6] (setting [9]), 2.59; in [6] (setting [10]), 0.899. Moreover, the activity, negative = inhibition in experiment [5] (parasite line A) is -26.2% (inactive); in [5] (parasite line B), 3.04% (inactive).

On to `CCN(C(C)=O)c1cccc(-c2ccnc3c(C#N)cnn23)c1`, for which the activity, negative = inhibition in experiment [5] (parasite line A) is 6.76% (inactive); in [5] (parasite line B), 2.02% (inactive). Further, the Potency result with 3D7, in the experiment with 7G8, in the experiment on AA1029, in the experiment with AS120 and with ATS189 was “inactive” throughout.

Take `C[C@]12CCC(=O)C(O)=C1CC[C@@H]1[C@@H]2CC[C@]2(C)C(=O)CC[C@@H]12`: the Z-AUC in [4] was 0.873 (inactive); in [4] (setting [7]) it was 1.02; in experiment [4] (measured here: PEO4 Z-AUC), 1.06.

For the compound `C=C1CC[C@@]2(O)[C@H]3Cc4ccc(O)c5c4[C@@]2(CCN3CC2CC2)[C@H]1O5`, the activity, negative = inhibition was 9.27% (inactive) in experiment [5] (parasite line A) and 12.8% (inactive) in experiment [5] (parasite line B). Further, the Potency entry in the experiment with 3D7, in the experiment with 7G8, with AA1029, in the experiment on AS120 and in the experiment on ATS189 was “inactive” each time.

`FC(F)(F)c1cccc(C2=CCN(CCc3ccc4ccccc4c3)CC2)c1`: the activity, negative = inhibition was -13.7% (inactive) in experiment [5] (parasite line A) and -28.6% (inactive) in experiment [5] (parasite line B). For the same compound, the Potency entry with 3D7, in the experiment on 7G8, in the experiment with AA1029, in the experiment on AS120 and with ATS189 was “inactive” each time.

Consider `CCN(CC)CCOC(=O)C(O)(c1ccccc1)c1ccccc1`, for which the activity, negative = inhibition is 9.85% (inactive) in [5] (parasite line A) and -20.6% (inactive) in experiment [5] (parasite line B). Also, the Potency result with 3D7, in the experiment with 7G8, with AA1029, with AS120 and in the experiment with ATS189 was “inactive” throughout.
